Experimental data published in PubChem BioAssay (NCI).
Compounds without any hit were thinned out: in the full panel of roughly 83,000, 20% have a hit.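 96-well plates, one dose, 48 hours. Percent growth reported; active if below 10.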 Unmarked numbers belong to inactive results. Activity calls are given as the source filed them.

System: HL-60(TB) leukemia
Test: NCI-60 one-dose screen, 48 h (100 = growth as untreated, 0 = no growth, -100 = all killed)
Details: 10 µM unless noted

SMILES | growth
COc1ccc(OC)c([N+](=O)[O-])c1C(=O)CNC(C)=O | 104%
C=C1C(=O)O[C@H]2[C@H]1CC/C(COC(=O)c1cc(OC)c(OC)c(OC)c1)=C\CC[C@@]1(C)O[C@@H]21 | -65.1% (active)
CCCCC(O)Cn1ncc(C(=O)OCC)c1NC(=O)NCc1ccccc1C(F)(F)F (stereo not drawn) | 76.3%
Cc1csc2ccc(Cl)cc12 | 110%
COc1cc(/C=C/C(=O)CC(=O)/C=C/c2ccc(OC(=O)C3C4CC5CC(C4)CC3C5)c(OC)c2)ccc1OC(=O)C1C2CC3CC(C2)CC1C3 (stereo not drawn) | 94%
Fc1ccc(NCc2cn(-c3ccccc3)nc2-c2ccc(OCc3ccccc3)cc2)cc1Cl | 79.5%
CCC(CC)(N(CC(=O)O)CC(=O)O)C(CC)(CC)N(CC(=O)O)CC(=O)O | 79.1%
O=C(OCc1ccccc1)n1nnc2ccccc21 | 111%
Cc1nn(C)c2ncnc(Nc3ccccc3Br)c12 | 94.3%
O=C(CSc1nc2ccccc2[nH]1)c1ccc(N2CCOCC2)cc1 | 113%
CC1(C)CC(=O)c2c(nn(-c3ccc(Br)cc3)c2-c2cn(-c3ccccc3)nc2-c2cccnc2)C1 | 92.1%
O=C(O)C(Cc1ccccc1)N1C(=O)/C(=C/C(Cl)=C/c2ccc([N+](=O)[O-])cc2)SC1=S (stereo not drawn) | -8.33% (active)
CC(=O)[C@@H]1CC[C@]2(C(=O)n3ccnc3)CC[C@]3(C)[C@H](CC[C@@H]4[C@@]5(C)Cc6c([nH]c7ccccc67)C(C)(C)[C@@H]5CC[C@]43C)[C@@H]12 | 90.9%
